Results on 55 molecules are retold here after publication PMC12431657, “Discovery and mechanistic insights of dibenzoylmethane as a broad spectrum inhibitor of coronavirus” (PLOS Pathogens, 2025).

Where a name gives a salt, the structure may show the parent alone. Read-outs that look alike come from different tables or passages of the source. Among all 3,300 compounds or so, about 60 (2%) showed an effect of 50% or more. This is one part of a sample in which strong results are shown more often than they occur.

The subject of this assay is HCoV-OC43. Also noted: species or system RD; HTS, protection from HCoV-OC43 induced cell death, luminescent cell viability (CellCounting-Lite 2.0), inhibition rate. The conditions noted are these: 24 h post infection, 1 h compound pre-incubation, 10 µM, inhibitor.

Turning to `Nc1ccccc1C(=O)C[C@@H](N)C(=O)O` [D-Kynurenine], the “OC43 Inhibition rate” value is on record as -6.1%. On to `CCCCCCCCCCCCCCCCCC(=O)NCc1ccccc1` [N-Benzyloctadecanamide], for which the “OC43 Inhibition rate” value is -0.1%. Consider `CCCCCCCC/C=C\CCCCCCCC(=O)NCc1ccccc1` [N-Benzyloleamide], for which the “OC43 Inhibition rate” value is recorded as 56.9%. On the same count and under the same terms, for `CCCCC/C=C\C/C=C\CCCCCCCC(=O)NCc1ccccc1` [N-Benzyllinoleamide] the value was 40%. As to `COc1cc([C@@H]2[C@H]3CO[C@@]4(O)C(=O)[C@@H]2C=C([C@H]2Oc5cc(O)cc(O)c5C(=O)[C@@H]2O)[C@@H]34)ccc1O` [Silydianin], the “OC43 Inhibition rate” value is reported as -0.1%. Regarding `O=C(/C=C/c1ccccc1)OCc1ccccc1` [Benzyl cinnamate], the “OC43 Inhibition rate” value was determined as 2%. The same measure, in the same setting: for `O=C(CCCCCCCCc1ccc(O)cc1)c1c(O)cccc1O` [Malabaricone B] the value was 54%; for `O=C(CCCCCCCCc1ccc(O)c(O)c1)c1c(O)cccc1O` [Malabaricone C], 12.2%. Consider `O=C(CCc1ccc(O)cc1)c1c(O)cc(O)cc1O` [Phloretin], for which the “OC43 Inhibition rate” value is given as -0.3%. On to `CCCCCCCCCCCCCCCCCCCCC` [Heneicosane], for which the “OC43 Inhibition rate” value was -0.3%. With `CO[C@H]1[C@@H](O)[C@H](O[C@@H]2[C@@H](C)O[C@@H](O[C@H]3CC[C@@]4(C)[C@@H](CC[C@@]56O[C@@]57CC[C@@H](C(C)=O)[C@@]7(C)[C@H](OC(C)=O)[C@@H](OC(=O)c5ccccc5)[C@H]46)C3)C[C@H]2OC)O[C@H](C)[C@H]1O` [Tenacissoside I], the “OC43 Inhibition rate” value was -4%. With `Cc1ccc(O)c(O)c1` [4-Methylcatechol], the “OC43 Inhibition rate” value was -0.9%. `COc1cc(O)c(C(=O)/C=C/c2ccc(O)cc2)c(OC)c1` [Flavokawain C]: the “OC43 Inhibition rate” value is listed as 4.2%.

Take `COc1cc(O)c(C(=O)/C=C/c2ccccc2)c(OC)c1` [Flavokawain B]: the “OC43 Inhibition rate” value is 58.3%.

For `COc1cc(O)c(C(=O)/C=C/c2ccccc2)c(O)c1` [Pinostrobin chalcone], the “OC43 Inhibition rate” value came out at 0%. `O=C(N[C@@H](c1ccccc1)[C@@H](O)C(=O)O)c1ccccc1` [N-Benzoyl-(2R,3S)-3-phenylisoserine]: the “OC43 Inhibition rate” value is on record as 0.3%.

For the molecule `C/C=C(/C)C(=O)O` [Angelic acid], the “OC43 Inhibition rate” value is -0.3%.

Turning to `CC(=O)OC/C1=C/C[C@H]2[C@@H](/C=C(\C)C(=O)[C@@]3(OC(C)=O)C[C@H](C)[C@H](OC(=O)c4ccccc4)[C@@H]3[C@H]1OC(C)=O)C2(C)C` [Euphorbia factor L7b], the “OC43 Inhibition rate” value came out at 8.6%. For `CCOC(=O)/C=C/c1ccccc1` [Ethyl cinnamate], the “OC43 Inhibition rate” value is listed as -1.2%. As to `CC(=O)OC/C1=C\[C@H]2[C@@H](OC(=O)/C=C/c3ccccc3)[C@@H](C)C[C@]2(OC(C)=O)C(=O)/C(C)=C/[C@@H]2[C@H](CC1)C2(C)C` [Euphorbia factor L7a], the “OC43 Inhibition rate” value turned out to be 75.3%. With `COc1cccc(-c2oc3ccccc3c(=O)c2O)c1` [3'-Methoxyflavonol], the “OC43 Inhibition rate” value is given as -2%. Consider `O[C@H]1[C@H]2c3cc4c(cc3CN3CCC(=C[C@@H]1O)[C@H]23)OCO4` [Lycorine], for which the “OC43 Inhibition rate” value is listed as 60.9%.

Turning to `O[C@H]1[C@H]2c3cc4c(cc3CN3CC[C@H](C[C@@H]1O)[C@H]23)OCO4` [Dihydrolycorine], the “OC43 Inhibition rate” value is 0%. With `c1cc2c(c3c1CC1c4cc5c(cc4CCN1C3)OCO5)OCO2` (racemic) [(±)-Stylopine], the “OC43 Inhibition rate” value is -0.3%. Regarding `OCc1cccc2ccccc12` [1-Naphthalenemethanol], the “OC43 Inhibition rate” value is listed as 2.9%. In the case of `CC(C)=CCC[C@](C)(O[C@@H]1O[C@H](CO)[C@@H](O)[C@H](O)[C@H]1O)[C@H]1CC[C@]2(C)[C@@H]1[C@H](O)C[C@@H]1[C@@]3(C)CC[C@H](O)C(C)(C)[C@@H]3CC[C@]12C` [Ginsenoside C-K], the “OC43 Inhibition rate” value came to 38.7%.

For `COc1cc(/C=C/C(=O)OC[C@H]2O[C@H](O[C@]3(CO)O[C@H](CO)[C@@H](O)[C@@H]3O)[C@H](O)[C@@H](O)[C@@H]2O)cc(OC)c1O` [Sibiricose A1], the “OC43 Inhibition rate” value is reported as 2.3%. On to `COc1ccc2cc1Oc1ccc(cc1)C[C@H]1c3cc(c(OC)cc3CCN1C)Oc1c(O)c(OC)cc3c1[C@H](C2)N(C)CC3` [Fangchinoline], for which the “OC43 Inhibition rate” value stood at 41.6%.

Regarding `COc1cc2c3cc1Oc1c(OC)c(OC)cc4c1[C@@H](Cc1ccc(O)c(c1)Oc1ccc(cc1)C[C@@H]3N(C)CC2)N(C)CC4` [Berbamine], the “OC43 Inhibition rate” value was found to be 0%. On to `COc1ccc2cc1Oc1ccc(cc1)C[C@H]1c3cc(c(OC)cc3CCN1C)Oc1c(OC)c(OC)cc3c1[C@H](C2)N(C)CC3` [tetrandrine], for which the “OC43 Inhibition rate” value was 79.7%. Turning to `Oc1ccc(CC2NCCc3cc(O)c(O)cc32)cc1` (stereo not shown) [Higenamine (hydrochloride)], the “OC43 Inhibition rate” value is on record as 0.1%. The same measure, in the same setting: for `Oc1ccc2[nH]ccc2c1` [5-Hydroxyindole] the value was 1.1%; for `COc1c2c(cc3oc(CO)cc(=O)c13)O[C@H](C(C)(C)O)C2` [Cimifugin], 0.3%. Consider `OC1COC(O)CO1` (stereo not shown) [1,4-Dioxane-2,5-diol], for which the “OC43 Inhibition rate” value is given as 1.3%. For `CC(C)c1cc2c(c(O)c1O)[C@@]13CCCC(C)(C)[C@@H]1C[C@@H]2OC3=O` [Carnosol], the “OC43 Inhibition rate” value is -0.4%.

In the case of `CC(C)c1ccc2c(c1)CC[C@H]1[C@](C)(C(=O)O)CCC[C@]21C` [Dehydroabietic acid], the “OC43 Inhibition rate” value is given as -0.5%.

Regarding `COc1c(C(C)C)cc2c(c1O)[C@@]1(C(=O)O)CCCC(C)(C)[C@@H]1CC2` [12-O-Methylcarnosic acid], the “OC43 Inhibition rate” value worked out at 54.1%.

Consider `COc1cc(C=CC(=O)O)cc(OC)c1O` (stereo in doubt) [Sinapinic acid], for which the “OC43 Inhibition rate” value is given as 1.1%. In the case of `NC1CCN(c2nc3c(cc2F)c(=O)c(C(=O)O)cn3-c2ccc(F)cc2F)C1` (stereo not shown) [Tosufloxacin (tosylate hydrate)], the “OC43 Inhibition rate” value is given as 58.8%. For the molecule `CCn1cc(C(=O)O)c(=O)c2ccc(C)nc21` [Nalidixic acid], the “OC43 Inhibition rate” value is given as 0.1%.

Regarding `O=C(O)C(O)c1ccc(O)c(O)c1` (stereo not shown) [3,4-Dihydroxymandelic acid], the “OC43 Inhibition rate” value is -0.2%. In the case of `CC(C)=CCC/C(C)=C/Cc1cc(-c2coc3cc(O)ccc3c2=O)ccc1O` [Corylifol A], the “OC43 Inhibition rate” value is on record as -2.2%. Consider `CCCC(=O)C(=O)O` [2-Oxovaleric acid], for which the “OC43 Inhibition rate” value is -0.9%. Turning to `COc1ccc(/C=C/C(=O)O)cc1` [4-Methoxycinnamic acid], the “OC43 Inhibition rate” value (OC43 Inhibition rate, 24 h) is -0.5%. On to `CSCC[C@H](NC(C)=O)C(=O)O` [N-Acetyl-L-methionine], for which the “OC43 Inhibition rate” value stood at 0.8%. As for `C[C@@H]1CC[C@@]2(OC1)O[C@H]1C[C@H]3[C@@H]4CC=C5C[C@@H](O[C@@H]6O[C@H](CO)[C@@H](O)[C@H](O[C@@H]7O[C@H](CO)[C@@H](O)[C@H](O)[C@H]7O)[C@H]6O[C@@H]6O[C@@H](C)[C@H](O)[C@@H](O)[C@H]6O)CC[C@]5(C)[C@H]4CC[C@]3(C)[C@H]1[C@@H]2C` [Gracillin], the “OC43 Inhibition rate” value came out at 7%. Still for that read-out and setting: for `C[C@@H]1CC[C@@]2(OC1)O[C@H]1C[C@H]3[C@@H]4CC=C5C[C@@H](O[C@@H]6O[C@H](CO)[C@@H](O)[C@H](O)[C@H]6O[C@@H]6O[C@@H](C)[C@H](O)[C@@H](O)[C@H]6O)CC[C@]5(C)[C@H]4CC[C@]3(C)[C@H]1[C@@H]2C` [Prosapogenin A] the value was -12%; for `C[C@@H]1CC[C@@]2(OC1)O[C@H]1C[C@H]3[C@@H]4CC=C5C[C@@H](O)C[C@@H](O[C@@H]6O[C@H](C)[C@H](O)[C@H](O[C@@H]7OC[C@@H](O)[C@H](O)[C@H]7O)[C@H]6O[C@@H]6O[C@H](CO)[C@@H](O)[C@H](O)[C@H]6O)[C@]5(C)[C@H]4CC[C@]3(C)[C@H]1[C@@H]2C` [Saponin C, from Liriope muscari], 66.4%. Regarding `C[C@@H]1CC[C@@]2(OC1)O[C@H]1C[C@H]3[C@@H]4CC=C5C[C@@H](O)C[C@@H](O[C@@H]6O[C@H](C)[C@H](O)[C@H](O[C@@H]7OC[C@@H](O)[C@H](O)[C@H]7O)[C@H]6O[C@@H]6O[C@@H](C)[C@H](O)[C@@H](O)[C@H]6O)[C@]5(C)[C@H]4CC[C@]3(C)[C@H]1[C@@H]2C` [Ophiopogonin D'], the “OC43 Inhibition rate” value (OC43 Inhibition rate, 24 h) is reported as -0.3%. Take `C[C@H]1CC[C@@]2(OC1)O[C@H]1C[C@H]3[C@@H]4CC=C5C[C@@H](O[C@@H]6O[C@H](CO)[C@@H](O)[C@H](O[C@@H]7OC[C@@H](O)[C@H](O)[C@H]7O)[C@H]6O[C@@H]6O[C@@H](C)[C@H](O)[C@@H](O)[C@H]6O)CC[C@]5(C)[C@H]4CC[C@]3(C)[C@H]1[C@@H]2C` [Liriope muscari baily saponins C]: the “OC43 Inhibition rate” value turned out to be 66.1%. With `C[C@@H]1CC[C@@]2(OC1)O[C@H]1C[C@H]3[C@@H]4CC=C5C[C@@H](O)C[C@@H](O[C@@H]6O[C@H](C)[C@H](O)[C@H](O[C@@H]7OC[C@@H](O)[C@H](O)[C@H]7O)[C@H]6O[C@@H]6O[C@@H](C)[C@H](O)[C@@H](O)[C@H]6O)[C@]5(C)[C@H]4CC[C@]3(C)[C@H]1[C@@H]2C` [Ophiopogonin D], for the setting “OC43 Inhibition rate, 24 h”, the “OC43 Inhibition rate” value stood at 1.6%. As to `C[S+]([O-])CCCC/C(=N\OS(=O)(=O)O)S[C@@H]1O[C@H](CO)[C@@H](O)[C@H](O)[C@H]1O` (stereo partly shown) [Glucoraphanin], the “OC43 Inhibition rate” value is -2.3%. As for `CC(C)=CCC[C@](C)(O)[C@H]1CC[C@]2(C)[C@@H]1[C@H](O)C[C@@H]1[C@@]3(C)CC[C@H](O)C(C)(C)[C@@H]3[C@@H](O[C@@H]3O[C@H](CO)[C@@H](O)[C@H](O)[C@H]3O[C@@H]3OC[C@@H](O)[C@H](O)[C@H]3O)C[C@]12C` [Notoginsenoside R2], the “OC43 Inhibition rate” value amounted to 0.5%. As to `CSSSC` [Dimethyl trisulfide], the “OC43 Inhibition rate” value was -0.3%. Turning to `COc1ccc2cc3[n+](cc2c1O)CCc1cc2c(cc1-3)OCO2` [Berberrubine (chloride)], the “OC43 Inhibition rate” value is -0.4%.
